Where “and” joins values, the source holds several entries; their conditions need not be identical. Equal entries are not always repeated. The whole screen tested about 5,500 compounds, of which about 2,000 (36%) were called active. About 18% were inconclusive and are not listed. Rule as the data show it: active = normalized growth mostly below about 0.91 (no sharp cut-off); inconclusive = no clear call, values can overlap the other calls; inactive = mostly above about 0.92. The list shows a part of the results.
Test: chemical genetic growth profiling, strain panel (AID 1159580);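 also: tested at 20 µM; growth read once vehicle control cultures reached saturation at 30 °C; 1 = growth at the plate median or of vehicle wells; lower values mean less growth of the strain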
Conditions: S. cerevisiae deletion strains, growth OD

Measured: normalized growth

COc1cc(C)c2c(c1C=O)Oc1c(c(C)c(O)c3c1C(O)OC3=O)OC2=O (stereo not drawn)
inactive: locus YAL013W, strain DEP1, active compounds read low 1 | locus YAL021C, strain ccr4, active compounds read low 1.01 | locus YAL026C, strain drs2, active compounds read low 1.02 | locus YAL030W, strain snc1, active compounds read low 1.02 | locus YBL061C, strain skt5, active compounds read low 1.02 | locus YBR009C, strain hhf1, active compounds read low 1.03 | locus YBR021W, strain FUR4, active compounds read low 1.01 | locus YBR023C, strain chs3, active compounds read low 1.05 | locus YBR171W, strain sec66, active compounds read low 1.02 | locus YBR229C, strain ROT2, active compounds read low 0.949 | locus YBR231C, strain swc5, active compounds read low 1.01 | locus YBR279W, strain paf1, active compounds read low 1.01 | locus YCL011C, strain gbp2, active compounds read low 1.03 | locus YCL016C, strain dcc1, active compounds read low 1.03 | locus YCL029C, strain bik1, active compounds read low 0.984 | locus YCL061C, strain MRC1, active compounds read low 1.02 | locus YCL069W, strain vba3, active compounds read low 1.01 | locus YCR088W, strain abp1, active compounds read low 1.01 | locus YDL005C, strain med2, active compounds read low 0.946 | locus YDL035C, strain GPR1, active compounds read low 0.965 | locus YDL040C, strain nat1, active compounds read low 1.01 | locus YDL074C, strain BRE1, active compounds read low 0.959 | locus YDL101C, strain DUN1, active compounds read low 0.99 | locus YDL185W, strain tfp1, active compounds read low 0.972 | locus YDL192W, strain arf1, active compounds read low 0.984 | locus YDR001C, strain nth1, active compounds read low 1.01 | locus YDR069C, strain doa4, active compounds read low 1 | locus YDR101C, strain arx1, active compounds read low 0.981 | locus YDR137W, strain rgp1, active compounds read low 1.06 | locus YDR150W, strain NUM1, active compounds read low 0.994 | locus YDR159W, strain sac3, active compounds read low 1.02 | locus YDR162C, strain NBP2, active compounds read low 0.941 | locus YDR195W, strain ref2 0.924 | locus YDR297W, strain sur2, active compounds read low 1.01 | locus YDR318W, strain mcm21, active compounds read low 1 | locus YDR334W, strain swr1, active compounds read low 1 | locus YDR335W, strain msn5, active compounds read low 1.01 | locus YDR388W, active compounds read low 0.997 | locus YDR392W, strain spt3, active compounds read low 1 | locus YDR502C, strain sam2, active compounds read low 1.04 | locus YEL003W, strain gim4, active compounds read low 1.02 | locus YEL037C, strain rad23, active compounds read low 1.02 | locus YEL061C, strain CIN8 (second series), active compounds read low 1 | locus YEL061C, strain CIN8, active compounds read low 0.974 | locus YER015W, strain faa2, active compounds read low 1.01 | locus YER016W, strain bim1, active compounds read low 1.02 | locus YER110C, active compounds read low 0.981 | locus YER111C, strain swi4, active compounds read low 1.01 | locus YER155C, strain BEM2 (second series), active compounds read low 1.02 | locus YER155C, strain BEM2, active compounds read low 0.995 | locus YER167W, strain BCK2, active compounds read low 0.986 | locus YFR010W, strain ubp6, active compounds read low 1.02 | locus YGL078C, strain dbp3, active compounds read low 1.02 | locus YGL086W, strain mad1, active compounds read low 1.01 | locus YGL167C, strain pmr1, active compounds read low 1.01 | locus YGL173C, strain kem1, active compounds read low 1.03 | locus YGL227W, strain vid30, active compounds read low 1.02 | locus YGL240W, strain doc1, active compounds read low 1.08 | locus YGL248W, strain PDE1, active compounds read low 1.02 | locus YGL253W, strain hxk2, active compounds read low 1.02 | locus YGR135W, strain pre9, active compounds read low 1.06 | locus YGR252W, strain gcn5, active compounds read low 1.05 | locus YHR013C, strain ard1, active compounds read low 1.05 | locus YHR027C, strain rpn1, active compounds read low 1.01 | locus YHR030C, strain SLT2, active compounds read low 0.992 and 0.99 | locus YHR079C, strain IRE1 (second series), active compounds read low 0.991 | locus YHR079C, strain IRE1, active compounds read low 0.994 | locus YHR094C, strain hxt1, active compounds read low 0.982 | locus YHR129C, strain ARP1, active compounds read low 0.984 | locus YHR142W, strain chs7, active compounds read low 1.05 | locus YHR200W, strain rpn10, active compounds read low 0.999 | locus YIL066C, strain RNR3, active compounds read low 0.97 | locus YIL073C, strain SPO22, active compounds read low 1.06 | locus YIL125W, strain kgd1, active compounds read low 0.984 | locus YIR030C, strain dcg1, active compounds read low 0.982 | locus YJL092W, strain hpr5, active compounds read low 1.01 | locus YJL095W, strain BCK1 (second series), active compounds read low 1.02 | locus YJL095W, strain BCK1, active compounds read low 1.08 and 0.976 | locus YJL115W, strain asf1, active compounds read low 1 | locus YJL129C, strain trk1, active compounds read low 1.03 | locus YJL134W, strain LCB3, active compounds read low 0.986 | locus YJL154C, strain vps35, active compounds read low 1.02 | locus YJL164C, strain tpk1, active compounds read low 1.03 | locus YJL166W, strain qcr8, active compounds read low 1.03 | locus YJL168C, strain set2, active compounds read low 0.993 | locus YJL187C, strain SWE1 (second series), active compounds read low 0.988 | locus YJL187C, strain SWE1, active compounds read low 1.02 | locus YJR066W, strain TOR1, active compounds read low 0.919 | locus YKL009W, strain mrt4, active compounds read low 0.948 | locus YKL068W, active compounds read low 0.983 | locus YKL085W, strain MDH1 (second series), active compounds read low 0.968 | locus YKL085W, strain MDH1, active compounds read low 0.968 | locus YKL160W, strain elf1, active compounds read low 1.03 | locus YKL190W, strain CNB1, active compounds read low 0.989 | locus YKR001C, strain vps1, active compounds read low 0.991 | locus YKR026C, strain gcn3, active compounds read low 1.01 | locus YKR091W, strain srl3, active compounds read low 1.01 | locus YLL001W, strain dnm1, active compounds read low 1.01 | locus YLL026W, active compounds read low 1.02 | locus YLL041C, strain sdh2, active compounds read low 1.01 | locus YLR027C, strain aat2, active compounds read low 1 | locus YLR039C, strain RIC1, active compounds read low 1.01 | locus YLR058C, strain SHM2, active compounds read low 0.966 | locus YLR102C, strain apc9, active compounds read low 0.986 | locus YLR113W, strain HOG1, active compounds read low 0.956 | locus YLR221C, strain rsa3, active compounds read low 1.03 | locus YLR258W, strain gsy2, active compounds read low 1.03 | locus YLR262C, strain YPT6 (second series), active compounds read low 1.06 | locus YLR268W, strain sec22, active compounds read low 0.975 | locus YLR320W, strain mms22, active compounds read low 1.06 | locus YLR330W, strain CHS5, active compounds read low 0.983 | locus YLR342W, strain FKS1 (second series), active compounds read low 0.99 | locus YLR342W, strain FKS1, active compounds read low 1.03 | locus YLR357W, strain rsc2, active compounds read low 0.997 | locus YLR370C, strain arc18, active compounds read low 1.02 | locus YLR371W, strain rom2, active compounds read low 0.972 | locus YLR384C, strain iki3, active compounds read low 1.01 | locus YLR418C, strain cdc73, active compounds read low 1.05 | locus YML016C, strain PPZ1, active compounds read low 0.985 | locus YML032C, strain rad52, active compounds read low 0.985 | locus YML120C, strain ndi1, active compounds read low 1.02 | locus YML124C, strain tub3, active compounds read low 0.996 | locus YMR058W, strain fet3, active compounds read low 0.996 | locus YMR078C, strain ctf18, active compounds read low 0.995 | locus YMR125W, strain sto1, active compounds read low 0.999 | locus YMR129W, active compounds read low 1.01 | locus YMR205C, strain PFK2, active compounds read low 1.03 | locus YMR223W, strain ubp8, active compounds read low 1 | locus YMR231W, strain pep5, active compounds read low 1.02 | locus YMR307W, strain GAS1, active compounds read low 0.922 | locus YNL067W, strain RPL9B, active compounds read low 1 | locus YNL071W, strain lat1, active compounds read low 1.02 | locus YNL128W, strain TEP1, active compounds read low 0.918 | locus YNL183C, strain NPR1, active compounds read low 0.935 | locus YNL209W, strain ssb2, active compounds read low 1 | locus YNL233W, strain BNI4, active compounds read low 1.02 | locus YNL248C, strain rpa49, active compounds read low 1.05 | locus YNL250W, strain rad50, active compounds read low 0.984 | locus YNL271C, strain bni1, active compounds read low 0.989 | locus YNL298W, strain CLA4, active compounds read low 0.987 | locus YNL307C, strain MCK1, active compounds read low 1 | locus YNL322C, strain KRE1 (second series), active compounds read low 1.01 | locus YNR049C, strain mso1, active compounds read low 1.02 | locus YNR052C, strain pop2, active compounds read low 1.02 | locus YOL012C, strain htz1 0.777 | locus YOL147C, strain pex11, active compounds read low 0.991 | locus YOR001W, strain rrp6, active compounds read low 1.03 | locus YOR061W, strain CKA2, active compounds read low 0.952 | locus YOR069W, strain VPS5, active compounds read low 0.992 | locus YOR070C, strain gyp1, active compounds read low 1.01 | locus YOR080W, strain dia2, active compounds read low 1.02 | locus YOR083W, strain WHI5, active compounds read low 1.03 | locus YOR106W, strain vam3, active compounds read low 1.03 | locus YOR136W, strain idh2, active compounds read low 0.987 | locus YOR144C, strain elg1, active compounds read low 0.99 | locus YOR184W, strain ser1, active compounds read low 0.959 | locus YOR231W, strain MKK1, active compounds read low 0.975 | locus YOR265W, strain rbl2, active compounds read low 1.01 | locus YOR270C, strain vph1, active compounds read low 1.15 | locus YOR290C, strain snf2, active compounds read low 1.01 | locus YOR316C, strain cot1, active compounds read low 1 | locus YPL051W, strain arl3, active compounds read low 1.04 | locus YPL055C, strain LGE1, active compounds read low 0.899 | locus YPL078C, strain atp4, active compounds read low 1.03 | locus YPL106C, strain sse1, active compounds read low 1.02 | locus YPL240C, strain hsp82, active compounds read low 1.01 | locus YPL241C, strain CIN2, active compounds read low 0.995 | locus YPL256C, strain CLN2, active compounds read low 0.974 | locus YPR119W, strain clb2, active compounds read low 1 | locus YPR141C, strain kar3, active compounds read low 0.979 | locus YPR163C, strain tif3, active compounds read low 1 | locus YPR167C, strain met16, active compounds read low 1.02 | strain wtn01, active compounds read low 0.976

Source: PubChem BioAssay AID1159580 (chemical genetic matrix, 2015)
